Holding throughout (format): functional
Assay [1] has as its system Plasmodium falciparum. The assay can be described thus: GSK_TCMDC: Inhibition of Plasmodium falciparum 3D7 in whole red blood cells, using parasite LDH activity as an index of growth. Test compounds present at 2uM.
For assay [2], the system named is Plasmodium falciparum. As to the kind of experiment: GSK_TCMDC: Inhibition of Plasmodium falciparum Dd2 in whole red blood cells, using parasite LDH activity as an index of growth. Test compounds present at 2uM.
The test system of a further assay is HepG2. The assay can be described thus: GSK_TCMDC: Percent inhibition of human HepG2 cell line. Test compounds present at 10uM.

In ChEMBL document CHEMBL1157539, “Thousands of chemical starting points for antimalarial lead identification” (Nature, 2010) one finds Inhibition data, which are given here for eleven compounds.

The structures appear in SMILES notation.

What is called Inhibition is the drop in the measured response relative to a control, in per cent. A low value points to a response near the control. Consider `CC(C)N1CCN(C(CN2CCN(CCCOc3ccccc3-c3ccccc3)CC2)c2ccc(F)cc2)CC1.Cl` (stereo not drawn), for which the values for the Inhibition in the assay on Plasmodium falciparum [1], with Plasmodium falciparum [2] and in the assay on HepG2 were 100%, 96% and 98%, respectively.
As to `O=C(Nc1cc(C(F)(F)F)cc(C(F)(F)F)c1)c1cccc([N+](=O)[O-])c1`, the Inhibition in the assay with Plasmodium falciparum [1] is reported as 93%; in the assay with Plasmodium falciparum [2] it was 15%; with HepG2, 23%.
Regarding `CCCCN(C(=O)c1ccccc1Cl)c1nnc(-c2ccccc2C)s1`, the Inhibition came out at 90% in the assay with Plasmodium falciparum [1], 86% with Plasmodium falciparum [2] and 12% in the assay with HepG2.
Taken in the same sequence, the figures for `Br.CCC(C)Oc1ccc(CCCON2C(N)=NC(N)=NC2(C)C)cc1` (stereo not drawn) were 92%, 95% and 65%.
Taken in the same sequence, the figures for `O=C(/C=C/c1ccc(I)cc1)NCCCCCN1CCC(c2c[nH]c3ccccc23)CC1` were 95%, 2% and 43%.
Taken in the same sequence, the figures for `CC(C)(C)c1ccc(C(=O)N2CCC3(CC2)C(=O)N(CC(=O)NCC2CCCO2)CN3c2ccccc2)cc1` (stereo not drawn) were 100%, 100% and 8%.
Consider `CCOc1ccc2nc(C)cc(N/N=C/c3ccccc3[N+](=O)[O-])c2c1`, for which the Inhibition worked out at 100% in the assay with Plasmodium falciparum [1], 99% with Plasmodium falciparum [2] and 91% with HepG2.
With `CN(CCCCN)Cc1ccc(-c2ccc(Cl)cc2)cc1`, the Inhibition with Plasmodium falciparum [1] stood at 97%; in the assay on Plasmodium falciparum [2], 20%; with HepG2, 96%.
Taken in the same sequence, the figures for `CN1CCN(CCCN(Cc2ccc(-c3cccc(CNCc4ccc5c(c4)OCO5)c3)cc2)C(=O)CCC2CCCC2)CC1.O=C(O)C(F)(F)F` were 92%, 85% and 24%.
As for `COc1cc2c(cc1N(C(C)C)S(=O)(=O)c1sc3ccc(Cl)cc3c1C)CCNCC2.Cl`, the Inhibition turned out to be 91% in the assay on Plasmodium falciparum [1], 70% in the assay with Plasmodium falciparum [2] and 98% with HepG2.
For `COc1ccccc1-c1cccc(-c2cccc(NC(=O)c3ccc([N+](=O)[O-])o3)c2)n1`, the Inhibition in the assay with Plasmodium falciparum [1] is listed as 97%; with Plasmodium falciparum [2] it was 59%; with HepG2, 78%.
